TTR transcr act: increases transthyretin transcription | SH-SY5Y TTR promoter Gaussia luciferase, luminescence; 100% = recombinant luciferase protein wells | actives 1.3% (n = 92,000) | AID 1117267 | activation, % at 16.7 µM;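 active = activation above the mean of all tested compounds plus 3 SD, cut at about 9.5% in these data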;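 also: cells exposed to compounds for one day before reading; 0% = median of all test compound wells on the plate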
TTR inh HuH7: HuH7 TTR transcription inhibition, counter-screen. actives 4% (n = 1,100). shares compounds with TTR transcr act. HuH7 TTR promoter-Gaussia luciferase reporter, luminescence. inhibition, % at 16.7 µM;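 active = average inhibition above the solvent-only control wells' mean plus 3 SD, cut at about 15% in these data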;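 also: 0% = cells with DMSO only and 100% = cells with inhibitor control FD; inhibitors lower well luminescence so higher value means more inhibition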
TTR act confirm: confirmation of human transthyretin transcription activators; activation, % at 16.7 µM; 1,100 tested, under 10 active; SHSY5Y TTR promoter Gaussia luciferase, luminescence; 100% = purified Lucia enzyme wells, no cells; shares compounds with TTR transcr act;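 active = mean activation above a set limit taken from the earlier primary screen, cut at about 11% in these data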;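 also: 0% = DMSO-treated cells and 100% = recombinant Lucia luciferase without cells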
Active calls of the source: *. Many of the other results were omitted from the sample, so hits are more common in it than they were.

Results for CCn1c(C(O)c2cc(OC)c(OC)c(OC)c2)nc2ccccc21 (centres undefined) ?
TTR transcr act: 3

How did Cn1nc(C(=O)NC2CCC(O)CC2)c2ccccc2c1=O (centres undefined) do in these assays?
TTR transcr act: 0

How did Cc1ccccc1CN1CCCCC(NC(=O)c2ccccc2)C1=O (centres undefined) do in these assays?
TTR transcr act: 2

Results for CCC[C@H]1[C@@H](NC(=O)/C=C/c2ccccc2)CC[C@@]23CCCN2C(=O)CCC[C@@H]13 ?
TTR transcr act: 1

What do the screens show for `Cc1ccccc1CN1CCCCC(NC(=O)c2ccccc2F)C1=O` (centres undefined)?
TTR transcr act: -1

Results for O=C(Cc1cccc(C(F)(F)F)c1)NCc1ccc(Cl)cc1 ?
TTR transcr act: 1

What do the screens show for `Cc1cc(NC(=O)Nc2cccc(F)c2)n(-c2ccccc2)n1`?
TTR transcr act: -1

What do the screens show for `CCCC[C@H](C(=O)N(C)c1cccc(OC)c1)[C@@H](O)c1ccc(Cl)cc1`?
TTR transcr act: -2

What do the screens show for `O=C(N/C(=C/c1cccnc1)C(=O)N1CCOCC1)c1ccccc1Cl`?
TTR transcr act: -1

How did COc1ccc(CCNC(=O)c2cnn(-c3ccccc3)c2N)cc1OC do in these assays?
TTR transcr act: 0

Results for COc1ccc(/C=C/C(=O)Nc2ccc(OC)cc2[N+](=O)[O-])cc1 ?
TTR transcr act: 13*; TTR inh HuH7: 0; TTR act confirm: 2

What do the screens show for `COc1ccc(NC(=O)C(c2ccccc2)c2ccccc2)c(OC)c1`?
TTR transcr act: 1

How did NC(=O)c1c(N)[nH]c(C(=O)c2ccccc2)c1-c1cccc2ccccc12 do in these assays?
TTR transcr act: 3

What do the screens show for `COC(=O)[C@]12C[C@H](CC(=O)N3CCOCC3)C(=O)N(Cc3cccc4ccccc34)C1=C[C@H](COCc1ccccc1)O[C@@H]2C`?
TTR transcr act: 1

Results for O=C(Nc1ccc(Cl)cc1)NN1CCCCCC1 ?
TTR transcr act: 17*; TTR inh HuH7: 2; TTR act confirm: 0

How did C[C@@H]1CCN(C2CC2)S(=O)(=O)c2c(cccc2N2CC[C@H](O)C2)O1 do in these assays?
TTR transcr act: -1

What do the screens show for `C=CCC1c2cccc(C(=O)O)c2C(=O)N1c1ccc(F)cc1` (centres undefined)?
TTR transcr act: 12*; TTR inh HuH7: 8; TTR act confirm: 0

What do the screens show for `C#CCNC(=O)C[C@H]1C[C@@]2(C(=O)OCC)CCCC3=C2N(CCC3)C1=O`?
TTR transcr act: 1

What do the screens show for `CCOC(=O)C1CCN(C(=O)CN(c2ccc(Cl)c(C(F)(F)F)c2)S(C)(=O)=O)CC1`?
TTR transcr act: -3

What do the screens show for `Cc1ccc2c(c1)nnn2C1CCN(CC(=O)N(c2ccccc2)c2ccccc2)CC1`?
TTR transcr act: -2

How did CC(NC(=O)c1ccco1)C(=O)OCc1cccc(C(F)(F)F)c1 (centres undefined) do in these assays?
TTR transcr act: 11*; TTR inh HuH7: -10; TTR act confirm: 1

How did C[C@H]1[C@@H](OC(=O)NCc2ccccc2)CC[C@@]23CCCN2C(=O)CCC[C@@H]13 do in these assays?
TTR transcr act: -1

How did CN(C)[C@@H]1CCN(c2ccc3c(c2)O[C@H]2CCN(C2)S3(=O)=O)C1 do in these assays?
TTR transcr act: 0

Results for O=C(NC1CCCCN(Cc2ccc(Cl)cc2)C1=O)c1ccc(Cl)cc1Cl (centres undefined) ?
TTR transcr act: 0

Results for CCCCNC(=O)C[C@H]1C[C@@]2(C(=O)OC)C(=C[C@H](C(C)C)O[C@@H]2C2CC2)N(CCc2ccc(OC)c(OC)c2)C1=O ?
TTR transcr act: 0

Results for Clc1ccccc1OCCCCN1CCCCC1 ?
TTR transcr act: -1

What do the screens show for `O=C(Nc1ccccc1)N(CCCN1CCOCC1)Cc1cc2cc3c(cc2[nH]c1=O)OCCO3`?
TTR transcr act: -1

What do the screens show for `C=CCN(C)C(C#Cc1ccccc1)Cc1ccccc1` (centres undefined)?
TTR transcr act: 0

Results for CN(C)NC(=O)c1cccc(Cl)c1 ?
TTR transcr act: 3

Results for CCCc1nnc(-c2ccc(OC)cc2)o1 ?
TTR transcr act: 12*; TTR inh HuH7: -1; TTR act confirm: -1

Results for O=C(Nc1cccc(Cl)c1)OCCN1CCCC12CCC(c1ccccc1)CC2 (centres undefined) ?
TTR transcr act: -1

How did O=C(CCl)c1cc2c3c(c1)CC(=O)N3CCC2 do in these assays?
TTR transcr act: 11*; TTR inh HuH7: 75*; TTR act confirm: -4

How did CCOC(=O)Nc1sc(NS(=O)(=O)c2ccccc2)nc1C do in these assays?
TTR transcr act: 10*; TTR inh HuH7: -19; TTR act confirm: 2

What do the screens show for `Cc1cccc(C(=O)N(Cc2nc3ccccc3c(=O)[nH]2)C2CCCC2)c1`?
TTR transcr act: -3

How did CCCc1nc(N)c(C#N)c(-c2cccnc2)c1CC do in these assays?
TTR transcr act: 2

How did CCOc1ccc(NC(=O)CN(C)C(=O)C2CC(=O)N(CCc3ccccc3)C2)cc1OCC (centres undefined) do in these assays?
TTR transcr act: 25*; TTR inh HuH7: -15; TTR act confirm: 1

Results for CC(C)[C@@H](C)/C=C/[C@@H](C)[C@H]1CC[C@@H]2[C@]1(C)CCC1[C@]23C=C[C@]2(C[C@@H](O)CC[C@]12C)N(c1ccc(Br)cn1)O3 (some centres undefined) ?
TTR transcr act: 0

Results for Cc1cc(C)c(C)c(OCC(=O)O/N=C(\N)c2ccncc2)c1 ?
TTR transcr act: 0

How did CCOC(=O)CC[C@@]1(C(=O)OCC)C[C@@H](CC(=O)NCC23CC4CC(CC(C4)C2)C3)C(=O)N2CCCC=C21 do in these assays?
TTR transcr act: -1

How did CCOc1ccc2nc(NC(=O)CSc3nc(SC)ns3)sc2c1 do in these assays?
TTR transcr act: 20*; TTR inh HuH7: -8; TTR act confirm: 1

How did CC(C)=CCN1CCN(Cc2ccoc2)CC1CCO (centres undefined) do in these assays?
TTR transcr act: -2

How did O=C(OCc1cn(Cc2cccc(C(F)(F)F)c2)nn1)N1CCOCC1 do in these assays?
TTR transcr act: 1

How did COC(=O)[C@]12C[C@H](CC(=O)NCc3ccccc3)C(=O)N(Cc3cccc4ccccc34)C1=C[C@H](COCc1ccccc1)O[C@@H]2C do in these assays?
TTR transcr act: 0

How did O=C(NNC1CC(=O)N(c2ccc(Cl)cc2)C1=O)c1ccccn1 (centres undefined) do in these assays?
TTR transcr act: -1

How did COc1ccc(S(=O)(=O)NC(C)C(=O)Nc2ccccc2F)cc1 (centres undefined) do in these assays?
TTR transcr act: 0

Results for O=C(Cc1ccccc1)NC1CCCc2c1cnn2-c1ccc(F)cc1F (centres undefined) ?
TTR transcr act: -2

What do the screens show for `C[C@@H]1CCC(=O)N(CC[C@H](N=[N+]=[N-])c2ccccc2)CC1`?
TTR transcr act: 10*; TTR inh HuH7: -7; TTR act confirm: 1

Results for Cc1cc(SCC(=O)O)nc2ccccc12 ?
TTR transcr act: 30*; TTR inh HuH7: -2; TTR act confirm: 1

What do the screens show for `COCCN1C(=O)CCC1(C)C(=O)NC(C)(C)C` (centres undefined)?
TTR transcr act: 0

Assay outcomes (PubChem BioAssay)
